From PubChem BioAssay (Tox21)
Results filed as inconclusive are left out. Values without a mark were called inactive. Calls of active or inactive are those of the source. The call rests on the fitted dose curve; in most records, active means well fitted activation curve with a large enough effect in the signal ratio in the repeat runs (not every such curve was filed as active); inconclusive means weak or mixed curves, or effect the other way; inactive means no such curve, though single readings can be large or run the other way; the % refers to the signal ratio.

Test: qHTS assay for small molecule agonists of the antioxidant response element (ARE) signaling pathway (AID 743202)
Settings: HepG2 ARE-bla reporter, beta-lactamase FRET, 16 h; series mostly up to 73.3 µM; activation: at the top concentration
Excerpt: U.S. Tox21 Program National Center for Advancing Translational Sciences [NCATS] NIH Chemical Genomics Center [NCGC] U.S. Environmental Protection Agency [EPA] National Institutes of Environmental Health Sciences [NIEHS] National Toxicology Program [NTP] U.S. Food and Drug Administration [FDA] Tox21 Assay Overview: Oxidative stress has been implicated in the pathogenesis of a variety of diseases ranging from cancer to neurodegeneration. The antioxidant response element (ARE) signaling pathway plays an important role in the amelioration of oxidative stress. The CellSensor ARE-bla HepG2 cell line (Invitrogen) can be used for analyzing the Nrf2/antioxidant response signaling pathway. Nrf2 (NF-E2-related factor 2) and Nrf1 are transcription factors that bind to AREs and activate these genes. The CellSensor ARE-bla Hep G2 cell line contains a beta-lactamase reporter gene under control of the Antioxidant Response Element (ARE) stably integrated into HepG2 cells. The activation of the report gene under culture conditions can be detected by fluorescence intensity. This cell line has been used to screen the Tox21 10K compound library to identify agonists that induce oxidative stress.
Tox21 Assay Protocol Summary: The ARE-bla cells were dispensed at 2,000 cells/5 ul/well in 1536-well black wall/clear bottom plates using a Multidrop dispenser. After the assay plates were incubated at a 37 C/5% CO2 incubator for 5 hours, 23 nL of compounds dissolved in DMSO, positive controls or DMSO only was transferred to the assay plate by a pin tool. The plates were incubated at 37 C for 16 hours. After 1 uL of LiveBLAzer B/G FRET substrate was added using a Flying Reagent Dispenser, the plates were incubated at room temperature for 2 hours, and fluorescence intensity was measured by an Envision plate reader.
On the % scale 0 is the no-effect control and ±100 the full control effect.

Row | Compound | activation | Potency
1 | C=C(C)C(=O)OCCCCOC(=O)C(=C)C | 11.1% | –
2 | O=C=NC1CCCCC1 | -6.91% | –
3 | CC(C)c1ccc(OP(=O)(Oc2ccc(C(C)C)cc2)Oc2ccc(C(C)C)cc2)cc1 | 14% | –
4 | Nc1cc(Cl)cc(C(=O)O)c1Cl | – | inactive
5 | CCCC(C)(COC(N)=O)COC(=O)NC(C)C (stereo not given) | – | inactive
6 | Nc1cccc2ccccc12 | 29.7% | –
7 | Cc1cnc(C2=NC(C)(C(C)C)C(=O)N2)c(C(=O)O)c1 (stereo not given) | -7.41% | –
8 | CCCC[N+](CCCC)(CCCC)CCCC | 5.43% | –
9 | CN(C1CCCCC1)C1CCCCC1 | -3.96% | –
10 | CN1CC[C@]23c4c5ccc(O)c4O[C@H]2[C@@H](O)CC[C@H]3[C@H]1C5 | -1.24% | –
11 | CCOC(=O)NC(O)C(Cl)(Cl)Cl (stereo not given) | 0.477% | –
12 | CCCCCl | -2.15% [at 94.8 µM] | –
13 | CC(C)(C)c1ccc(CCOc2ncnc3ccccc23)cc1 | -6.03% | –
14 | COc1ccc(C(=O)c2c(C)n(CCN3CCOCC3)c3ccccc23)cc1 | 9.19% | –
15 | CN(C)N | -6.19% | –
16 | C=CCSSCC=C | 12.7% | –
17 | NC(=S)c1c(Cl)cccc1Cl | -6.06% | –
18 | CCOP(=S)(OCC)SCSc1cc(Cl)ccc1Cl | -1.73% | –
19 | CCCSP(=S)(OCC)Oc1ccc(SC)cc1 (stereo not given) | -0.0826% | –
20 | O=S(=O)(c1ccccc1)c1ccccc1 | -22.5% | –

Row | Compound | activation | Potency
21 | C[N+]1(CCC(C(N)=O)(c2ccccc2)c2ccccc2)CCCCC1 | 1.31% | –
22 | C[N+]1(CCF)[C@@H]2CC[C@H]1CC(OC(=O)C(O)(c1ccccc1)c1ccccc1)C2 (stereo not given in full) | -6.5% | –
23 | CCCCOC(=O)CCC(=O)OCCCC | -7.92% | –
24 | CC1(C)CC(=O)CC(C)(C)N1[O] | -0.644% | –
25 | CCOC(=O)C1OC1(C)c1ccccc1 (stereo not given) | -13.2% | –
26 | CCCBr | -9.59% | –
27 | CCC1CCC(=O)O1 (stereo not given) | -0.973% [at 94.8 µM] | –
28 | CCOC(=O)c1cncn1C(C)c1ccccc1 (stereo not given) | -2.11% | –
29 | c1ccc2c(c1)-c1cccc3cccc-2c13 | – | inactive
30 | C=CC(=O)NC(C)(C)CC(C)=O | 0.274% | –
31 | CCCC[P+](CC)(CCCC)CCCC (tested in a mixture with another compound) | -1.86% [at 94.8 µM] | –
32 | C=CCOCC1CO1 (stereo not given) | 0.0178% | –
33 | CC(C)c1ccc(NC(=O)N(C)C)cc1 | 0.274% | –
34 | O=C(O)C(O)C(O)C(=O)O (stereo not given) | 0.67% | –
35 | CC(C)(C)NCC(O)c1cc(Cl)c(N)c(C(F)(F)F)c1 (stereo not given) | -0.886% | –
36 | CCOP(=S)(S)OCC | -1.18% [at 94.8 µM] | –
37 | CC(C)(C)N(NC(=O)c1ccc(Cl)cc1)C(=O)c1ccccc1 | 1.08% | –
38 | COC1CC(=C(c2cccs2)c2cccs2)C[N+](C)(C)C1 (stereo not given) | 6.2% | –
39 | C[Si](Cn1cncn1)(c1ccc(F)cc1)c1ccc(F)cc1 | 4.85% [at 94.8 µM] | –
40 | FC(Cl)(Cl)C(F)(Cl)Cl | -9.8% [at 94.8 µM] | –
